In PubChem BioAssay (EPA / NIEHS):
“And” between values parts separate entries of the source, which are not always exact repeats. Equal values may be shown once. Records with an inconclusive call do not appear. Some structures have more than one record in an assay (separate samples or runs), and their calls can disagree. The source made the active and inactive calls. The calls were made as follows, unless noted: active = hit-call score of the fitted dose curve at least 0.9, where 1 is the maximum; inactive = score below 0.9.

What was measured:
[1] = target: human RAR-related Orphan Receptor gamma (RORg), RORC (gene 6097) (UniProt P51449); assay: ATG_RORg_TRANS: Attagene TRANS-FACTORIAL HepG2 Assay for human RAR-related Orphan Receptor gamma (RORg) (AID 2283011; active = hit-call score of the fitted dose curve at least 0.9, where 1 is the maximum)
human RAR-related Orphan Receptor gamma (RORg), RORC (gene 6097), sequence (P51449 whole entry, looked up, the tested form may be a part): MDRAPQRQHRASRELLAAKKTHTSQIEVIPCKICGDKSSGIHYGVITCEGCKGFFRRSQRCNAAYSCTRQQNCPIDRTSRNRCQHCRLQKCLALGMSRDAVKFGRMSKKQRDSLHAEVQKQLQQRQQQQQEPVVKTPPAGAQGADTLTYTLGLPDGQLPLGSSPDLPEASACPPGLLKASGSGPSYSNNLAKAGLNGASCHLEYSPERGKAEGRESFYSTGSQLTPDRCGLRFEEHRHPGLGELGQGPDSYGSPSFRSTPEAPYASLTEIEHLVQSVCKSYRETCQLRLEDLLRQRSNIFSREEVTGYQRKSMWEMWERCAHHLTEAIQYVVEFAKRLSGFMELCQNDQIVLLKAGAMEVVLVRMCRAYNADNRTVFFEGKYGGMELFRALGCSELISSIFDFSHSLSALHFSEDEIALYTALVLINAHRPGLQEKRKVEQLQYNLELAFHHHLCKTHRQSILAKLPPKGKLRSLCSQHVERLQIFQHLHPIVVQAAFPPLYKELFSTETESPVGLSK
How it was run: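 Chimeric RORg-Gal4 transactivation in transfected HepG2; 24 h exposure; RT-PCR/capillary electrophoresis readout of reporter mRNA, DMSO baseline.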

[2] = target: Retinoic acid receptor RXR-alpha (Homo sapiens) (UniProt P19793); assay: ATG_RXRa_TRANS: Attagene TRANS-FACTORIAL HepG2 Assay for human Retinoid X Receptor alpha (RXRa) (AID 2283012; active = hit-call score of the fitted dose curve at least 0.9, where 1 is the maximum)
Retinoic acid receptor RXR-alpha (Homo sapiens), sequence (P19793 whole entry, looked up, the tested form may be a part): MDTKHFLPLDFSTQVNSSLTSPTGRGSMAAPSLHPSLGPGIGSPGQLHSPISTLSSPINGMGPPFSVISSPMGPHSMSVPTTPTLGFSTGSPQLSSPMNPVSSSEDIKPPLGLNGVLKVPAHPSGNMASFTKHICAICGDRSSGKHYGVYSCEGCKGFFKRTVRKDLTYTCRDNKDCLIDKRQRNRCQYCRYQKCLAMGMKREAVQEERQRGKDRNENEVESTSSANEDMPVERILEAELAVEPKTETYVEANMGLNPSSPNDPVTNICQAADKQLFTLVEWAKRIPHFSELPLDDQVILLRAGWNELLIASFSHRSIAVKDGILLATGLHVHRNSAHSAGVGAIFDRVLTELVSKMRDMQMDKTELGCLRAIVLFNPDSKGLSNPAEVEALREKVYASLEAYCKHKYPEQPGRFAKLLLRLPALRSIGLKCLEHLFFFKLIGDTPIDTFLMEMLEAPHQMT
How it was run: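 TRANS format reporting activity of exogenous RXRa-Gal4 chimera in transiently transfected HepG2, 24 h exposure. Reporter transcripts quantified by RT-PCR with capillary electrophoresis, with gain of signal scored relative to DMSO.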

[3] = target: human Retinoid X Receptor beta (RXRb), RXRB (gene 6257) (UniProt P28702); assay: ATG_RXRb_TRANS: Attagene TRANS-FACTORIAL HepG2 Assay for human Retinoid X Receptor beta (RXRb) (AID 2283013; active = hit-call score of the fitted dose curve at least 0.9, where 1 is the maximum)
human Retinoid X Receptor beta (RXRb), RXRB (gene 6257), sequence (P28702 whole entry, looked up, the tested form may be a part): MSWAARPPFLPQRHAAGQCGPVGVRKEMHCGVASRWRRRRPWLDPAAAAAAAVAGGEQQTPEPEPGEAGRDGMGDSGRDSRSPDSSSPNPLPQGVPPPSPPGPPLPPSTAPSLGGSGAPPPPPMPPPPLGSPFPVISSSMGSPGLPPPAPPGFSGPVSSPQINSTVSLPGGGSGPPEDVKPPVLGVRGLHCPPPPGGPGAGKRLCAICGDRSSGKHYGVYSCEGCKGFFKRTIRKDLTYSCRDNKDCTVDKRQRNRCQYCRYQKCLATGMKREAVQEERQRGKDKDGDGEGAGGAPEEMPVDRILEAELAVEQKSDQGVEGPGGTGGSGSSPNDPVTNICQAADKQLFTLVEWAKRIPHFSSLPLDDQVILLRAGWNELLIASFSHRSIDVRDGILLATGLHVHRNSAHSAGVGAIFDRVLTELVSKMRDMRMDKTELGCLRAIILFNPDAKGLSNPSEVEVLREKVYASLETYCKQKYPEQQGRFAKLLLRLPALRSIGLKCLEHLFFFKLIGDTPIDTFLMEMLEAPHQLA
How it was run: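 Readout is reporter transcript induction after 24 h dosing. It is measured by RT-PCR of total RNA followed by fluorescent capillary electrophoresis. HepG2 liver cells carry transfected multiple reporter units driven by an exogenous RXRb-Gal4 fusion; activity is relative to DMSO.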

[4] = read-out: E-selectin (Homo sapiens) (UniProt P16581); assay: BSK_3C_Eselectin: BioMAP Diversity Plus: 3C Assay for Eselectin Biomarker Activity (AID 2283015); details: primary human endothelial cells (HUVEC); actives raise or lower the signal
How it was run: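 Endpoint derived by bidirectional fitting against DMSO vehicle; signal is ELISA-detected E-selectin from primary HUVEC at 24 h post-dosing, with parallel SRB staining (0.1% SRB, 560 nm) flagging cytotoxicity.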

[5] = read-out: Interleukin-1 alpha (IL1a), IL1A (gene 3552); assay: BSK_BE3C_IL1a: BioMAP Diversity Plus: BE3C Assay for Interleukin-1 alpha (IL1a) Biomarker Activity (AID 2283016); details: primary human bronchial epithelial cells; actives raise or lower the signal
How it was run: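 IL-1a measured by ELISA after 24 h treatment of human primary bronchial epithelial cells, with gain or loss of signal fitted versus DMSO. Parallel cultures stained with SRB gauge overt cytotoxicity.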

[6] = read-out: Monocyte Chemoattractant Protein-1 (MCP1), CCL2 (gene 6347); assay: BSK_3C_MCP1: BioMAP Diversity Plus: 3C Assay for Monocyte Chemoattractant Protein-1 (MCP1) Biomarker Activity (AID 2283017); details: primary human endothelial cells (HUVEC); actives raise or lower the signal
How it was run: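 Using human vascular primary endothelium, researchers measured MCP-1 by ELISA 24 h after treatment, with DMSO serving as negative control for bidirectional fitting.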

[7] = read-out: Monocyte Chemoattractant Protein-1 (MCP1), CCL2 (gene 6347); assay: BSK_4H_MCP1: BioMAP Diversity Plus: 4H Assay for Monocyte Chemoattractant Protein-1 (MCP1) Biomarker Activity (AID 2283018); details: primary human endothelial cells (HUVEC); actives raise or lower the signal
How it was run: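 ELISA of MCP-1 (CCL2) 24 h after chemical dosing of HUVEC in the BioMAP 4H system. Gain or loss versus DMSO fitted; parallel SRB staining (560 nm) tracked overt cytotoxicity.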

[8] = read-out: Human Leukocyte Antigen - DR isotype (HLADR), HLA-DRA (gene 3122); assay: BSK_3C_HLADR: BioMAP Diversity Plus: 3C Assay for Human Leukocyte Antigen - DR isotype (HLADR) Biomarker Activity (AID 2283019); details: primary human endothelial cells (HUVEC); actives raise or lower the signal
How it was run: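 Compound added to primary HUVEC cultures, 24 h incubation, then HLA-DR determined by ELISA; endpoint derived by bidirectional fitting relative to DMSO negative control.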

[9] = read-out: Interleukin-8 (IL8), CXCL8 (gene 3576); assay: BSK_3C_IL8: BioMAP Diversity Plus: 3C Assay for Interleukin-8 (IL8) Biomarker Activity (AID 2283020); details: primary human endothelial cells (HUVEC); actives raise or lower the signal
How it was run: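 IL-8 was measured by ELISA in HUVEC cultures 24 h after chemical dosing, with gain or loss of signal fitted relative to DMSO. Parallel SRB total-protein staining tracked overt cytotoxicity.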

[10] = read-out: Monokine induced gamma interferon (MIG), CXCL9 (gene 4283); assay: BSK_3C_MIG: BioMAP Diversity Plus: 3C Assay for Monokine induced gamma interferon (MIG) Biomarker Activity (AID 2283021); details: primary human endothelial cells (HUVEC); actives raise or lower the signal;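 as to AC50: MIG protein level measured by immunoassay in the treated endothelial cultures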
How it was run: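 ELISA measurement of MIG in human umbilical vein endothelial cells 24 h after treatment. Cytotoxicity tracked by SRB staining in parallel cultures; gain or loss of signal fitted relative to DMSO.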

[11] = target: human Vitamin D Receptor (VDR), VDR (gene 7421) (UniProt P11473); assay: ATG_VDR_TRANS: Attagene TRANS-FACTORIAL HepG2 Assay for human Vitamin D Receptor (VDR) (AID 2283022; active = hit-call score of the fitted dose curve at least 0.9, where 1 is the maximum)
human Vitamin D Receptor (VDR), VDR (gene 7421), sequence (P11473 whole entry, looked up): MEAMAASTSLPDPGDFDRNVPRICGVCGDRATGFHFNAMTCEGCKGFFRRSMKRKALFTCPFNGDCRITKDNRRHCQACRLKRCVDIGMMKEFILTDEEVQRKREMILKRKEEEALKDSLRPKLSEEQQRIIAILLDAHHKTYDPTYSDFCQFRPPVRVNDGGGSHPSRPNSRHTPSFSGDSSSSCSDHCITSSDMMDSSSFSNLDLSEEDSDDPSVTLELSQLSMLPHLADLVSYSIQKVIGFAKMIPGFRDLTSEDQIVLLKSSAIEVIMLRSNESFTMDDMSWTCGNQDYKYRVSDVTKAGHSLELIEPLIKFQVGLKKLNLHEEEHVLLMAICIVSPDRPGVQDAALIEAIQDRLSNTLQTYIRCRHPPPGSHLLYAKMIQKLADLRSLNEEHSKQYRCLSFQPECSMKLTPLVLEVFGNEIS
How it was run: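 Multiplexed TRANS reporter in HepG2; 24 h treatment; reporter mRNA by RT-PCR plus capillary electrophoresis; upregulation scored relative to DMSO.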

[12] = BSK_3C_SRB: Viability Assessment in the BioMAP Diversity Plus: 3C Assay (AID 2283023); details: primary human endothelial cells (HUVEC);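 also: fitted both ways against DMSO so a hit may be signal rise or drop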
How it was run: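 Overt cytotoxicity is gauged in parallel confluent HUVEC cultures by SRB total-protein staining at the time of biomarker measurement, 24 h after dosing. Gain or loss of signal is fitted versus DMSO.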

[13] = read-out: Matrix Metallopeptidase 1 (MMP1), MMP1 (gene 4312); assay: BSK_BE3C_MMP1: BioMAP Diversity Plus: BE3C Assay for Matrix Metallopeptidase 1 (MMP1) Biomarker Activity (AID 2283024); details: primary human bronchial epithelial cells; actives raise or lower the signal
How it was run: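 ELISA measurement of MMP-1 after 24 h compound exposure of primary human bronchial epithelial cells. Changes in either direction fitted relative to DMSO; parallel SRB staining checked overt cytotoxicity.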

[14] = BSK_3C_Vis: BioMAP Diversity Plus: 3C Assay for Morphology Visualization (AID 2283025); details: primary human endothelial cells (HUVEC);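 also: fitted both ways so gain or loss versus DMSO counts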;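 as to AC50: light microscopy image of cell morphology used as background control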
How it was run: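 Light-microscopy visualization of HUVEC cultures at 24 h post-treatment, with DMSO as baseline for bidirectional fitting.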

[15] = read-out: Pselectin, SELP (gene 6403); assay: BSK_4H_Pselectin: BioMAP Diversity Plus: 4H Assay for Pselectin Biomarker Activity (AID 2283026); details: primary human endothelial cells (HUVEC); actives raise or lower the signal
How it was run: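 ELISA of surface P-selectin on HUVEC, 24 h after dosing, with parallel SRB staining (0.1% after 10% TCA fixation, 560 nm) for overt cytotoxicity. Activity fitted in both directions relative to DMSO.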

[16] = BSK_4H_SRB: Viability Assessment in the BioMAP Diversity Plus: 4H Assay (AID 2283027); details: primary human endothelial cells (HUVEC);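 also: cells exposed to compound for 24 h before staining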;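 as to AC50: curves fitted both ways versus DMSO so AC50 may be loss or gain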
How it was run: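 Cytotoxicity read-out in primary human endothelial cells: after 24 h compound exposure, cells were TCA-fixed (10%), stained with 0.1% SRB and absorbance taken at 560 nm. Values fitted in both directions relative to DMSO.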

[17] = BSK_BE3C_SRB: Viability Assessment in the BioMAP Diversity Plus: BE3C Assay (AID 2283028); details: primary human bronchial epithelial cells;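 as to AC50: fitted both ways so AC50 may mark signal gain or loss versus DMSO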
How it was run: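 SRB total-protein staining (0.1%, after TCA fixation) of chemically dosed human bronchial epithelial primary cells at 24 h; DMSO serves as the negative control for bidirectional curve fitting.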

[18] = read-out: Thrombomodulin, THBD (gene 7056); assay: BSK_3C_Thrombomodulin: BioMAP Diversity Plus: 3C Assay for Thrombomodulin Biomarker Activity (AID 2283029); details: primary human endothelial cells (HUVEC); actives raise or lower the signal
How it was run: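 ELISA measurement of thrombomodulin on HUVEC surface 24 h after chemical dosing; activity fitted in both directions relative to DMSO vehicle.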

[19] = read-out: Urokinase-type plasminogen activator receptor (uPAR), PLAUR (gene 5329); assay: BSK_4H_uPAR: BioMAP Diversity Plus: 4H Assay for Urokinase-type plasminogen activator receptor (uPAR) Biomarker Activity (AID 2283030); details: primary human endothelial cells (HUVEC); actives raise or lower the signal
How it was run: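 Endpoint derived via bidirectional curve fitting against DMSO baseline; readout was ELISA detection of uPAR on umbilical vein endothelial cells at 24 h post-treatment, with SRB-stained parallel cultures assessing cytotoxicity.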

[20] = target: human Thyroid Receptor alpha (THRa1), THRA (gene 7067) (UniProt P10827); assay: ATG_THRa1_TRANS: Attagene TRANS-FACTORIAL HepG2 Assay for human Thyroid Receptor alpha (THRa1) (AID 2283014; active = hit-call score of the fitted dose curve at least 0.9, where 1 is the maximum)
human Thyroid Receptor alpha (THRa1), THRA (gene 7067), sequence (P10827 whole entry, looked up, the tested form may be a part): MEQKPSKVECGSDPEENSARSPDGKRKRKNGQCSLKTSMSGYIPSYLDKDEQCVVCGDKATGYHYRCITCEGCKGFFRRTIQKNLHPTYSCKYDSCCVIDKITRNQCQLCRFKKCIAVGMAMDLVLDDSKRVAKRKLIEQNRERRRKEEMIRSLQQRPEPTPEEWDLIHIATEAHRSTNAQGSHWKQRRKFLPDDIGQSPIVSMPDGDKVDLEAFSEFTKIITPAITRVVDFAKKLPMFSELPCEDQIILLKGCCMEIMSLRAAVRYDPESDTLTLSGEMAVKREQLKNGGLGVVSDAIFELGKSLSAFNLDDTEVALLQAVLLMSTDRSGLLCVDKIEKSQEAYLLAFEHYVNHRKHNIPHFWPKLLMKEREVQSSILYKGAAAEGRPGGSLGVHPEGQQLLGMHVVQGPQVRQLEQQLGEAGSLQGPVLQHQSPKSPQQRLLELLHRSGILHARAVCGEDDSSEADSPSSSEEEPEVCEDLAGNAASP
How it was run: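 Measured here is mRNA from a GAL4-UAS reporter in transfected HepG2 cells carrying a Gal4-fused receptor, 24 h post-dose. DMSO served as negative control and baseline.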

Measured: AC50

E-selectin (Homo sapiens), sequence (P16581 whole entry, looked up): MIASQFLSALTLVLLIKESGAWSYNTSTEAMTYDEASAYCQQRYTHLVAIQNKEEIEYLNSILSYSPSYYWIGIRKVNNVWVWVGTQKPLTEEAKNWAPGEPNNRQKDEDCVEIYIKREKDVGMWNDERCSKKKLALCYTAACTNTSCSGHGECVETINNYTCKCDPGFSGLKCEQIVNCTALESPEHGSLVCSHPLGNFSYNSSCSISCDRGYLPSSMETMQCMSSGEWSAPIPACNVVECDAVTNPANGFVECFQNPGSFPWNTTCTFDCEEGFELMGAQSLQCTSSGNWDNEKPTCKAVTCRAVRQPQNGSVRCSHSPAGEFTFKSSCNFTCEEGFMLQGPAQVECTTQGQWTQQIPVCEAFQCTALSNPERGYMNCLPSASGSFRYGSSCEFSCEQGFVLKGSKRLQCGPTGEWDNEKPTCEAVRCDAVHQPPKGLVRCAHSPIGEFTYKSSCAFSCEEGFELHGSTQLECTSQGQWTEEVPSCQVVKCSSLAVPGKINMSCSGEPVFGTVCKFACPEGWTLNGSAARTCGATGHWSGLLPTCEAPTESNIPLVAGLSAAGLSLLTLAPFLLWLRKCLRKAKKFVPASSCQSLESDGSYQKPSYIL

COC(=O)C(C)Oc1ccc(Oc2ccc(Cl)cc2Cl)cc1 (configuration not stated)
inactive: [1] | [2] | [3] | [4] | [5] | [6] | [7] | [8] | [9] | [10] | [11] | [12] | [13] | [14] | [15] | [16] | [17] | [18] | [19]
active: [6] 25.4 µM | [8] 13.8 µM | [12] 14 µM and 20 µM | [14] 39 µM

C=CCC1=C(C)C(OC(=O)C2C(C=C(C)C)C2(C)C)CC1=O (configuration not stated)
active: [3] 22.1 µM | [4] 30.3 µM [middle of 4 runs] | [6] 33.1 µM and 33.5 µM | [7] 21 µM and 34.3 µM | [8] 32.2 µM and 28 µM and 29.1 µM | [9] 32.3 µM [middle of 4 runs] | [10] 31.7 µM | [11] 105 µM | [12] 32.8 µM [middle of 4 runs] | [13] 9.44 µM and 7.51 µM | [14] 39.4 µM and 39 µM | [15] 34.9 µM and 33 µM and 33.2 µM | [16] 32.7 µM [middle of 4 runs] | [19] 38.4 µM and 32.8 µM
inactive: [1] | [2] | [3] | [20] | [5] | [7] | [10] | [11] | [13] | [14] | [15] | [17] | [19]

O=C(O)c1nc(Cl)ccc1Cl
inactive: [1] | [2] | [3] | [20] | [4] | [5] | [6] | [7] | [8] | [9] | [10] | [12] | [13] | [14] | [15] | [16] | [17] | [19]
active: [14] 39 µM

CCOC(=O)CC(SP(=S)(OC)OC)C(=O)OCC (configuration not stated)
inactive: [1] | [2] | [3] | [4] | [5] | [6] | [7] | [9] | [10] | [11] | [12] | [13] | [14] | [15] | [16] | [17] | [19]
active: [3] 63.4 µM | [8] 20 µM

CCCCNC(=O)OCC#CI
active: [4] 31.6 µM and 31.8 µM | [5] 33.7 µM and 29.6 µM | [6] 24.9 µM and 19.2 µM | [7] 26 µM and 14.8 µM | [8] 8.66 µM and 11 µM | [9] 26.2 µM and 28.9 µM | [10] 32.3 µM and 34.4 µM | [12] 18.9 µM and 21.1 µM | [13] 32.9 µM | [14] 11.9 µM and 14.4 µM | [15] 12.8 µM and 16.1 µM | [16] 29 µM and 27.9 µM | [17] 21.5 µM and 26.9 µM | [19] 27.9 µM and 25.8 µM
inactive: [1] | [2] | [3] | [20] | [11]
